# Active and inactive are the calls of the source. How the source made its calls: active means hit-call score of the fitted dose curve at least 0.9, where 1 is the maximum; inactive means score below 0.9.
# Test: APR_HepG2_P-H2AX_72hr: Apredica 72-hour HepG2 Assay for H2AX Phosphorylation (AID 2282916)
# Details: imaging, actives raise or lower the signal
# Description: APR_HepG2_72hr is a cell-based, multiplexed-readout assay that uses HepG2, a human liver cell line, with measurements taken at 72 hours after chemical dosing in a 384-well plate.APR_HepG2_P-H2AX_72hr is one of 10 assay component(s) measured or calculated from the APR_HepG2_72hr assay. It is designed to make measurements of dna content, a form of viability reporter, as detected with fluorescence intensity signals by HCS Fluorescent Imaging technology.Data from the assay component APR_HepG2_P-H2AX_72hr was analyzed into 1 assay endpoint. This assay endpoint, APR_HepG2_P-H2AX_72hr, was analyzed with bidirectional fitting relative to DMSO as the negative control and baseline of activity. Using a type of viability reporter, measures of protein for gain or loss-of-signal activity can be used to understand the signaling at the pathway-level as they relate to the gene . Furthermore, this assay endpoint can be referred to as a primary readout, because this assay has produced multiple assay endpoints where this one serves a signaling function. To generalize the intended target to other relatable targets, this assay endpoint is annotated to the dna binding intended target family, where the subfamily is cellular response to DNA damage stimulus.
# Cells were treated with dimethyl sulfoxide (DMSO) as a solvent control at a final concentration of 0.5% v/v or with compounds in DMSO with a resulting final DMSO concentration of 0.5% v/v. Compound treatment was done at concentrations of 0.39, 0.78, 1.56, 3.12, 6.24, 12.5, 25, 50, 100, and 200 uM in duplicate on each plate. Cells were treated with compounds for 1, 24, or 72 hr. Carbonyl […] m-chloro-phenylhydrazone (CCCP) and taxol were used as positive controls for mitochondrial function and cytoskeletal stability, respectively; DMSO served as the negative control for this experiment. Cells were fixed by the direct addition of 50 uL formaldehyde in Hank's Balanced Salt Solution (HBSS) to a final concentration of 3.7%. After incubation in the fixation medium for 30 min at room temperature (293-298 K), cells were rinsed twice with HBSS and treated with cell permeabilization buffer (16 uL of 0.5% Triton X-100) for 10 min at room temperature (293-298 K) before labeling. For mitochondrial membrane potential and mitochondrial measurements, pre-fixed cells were incubated with 50 uL of MitoTracker Red CMXRos (Invitrogen) at a concentration of 250 nM for 30 min before fixation. In the remaining cases, post-fixed cells were labeled by incubation with a multiplexed mixture of primary antibodies in HBSS for 60 min at room temperature (293-298 K) to detect immunoreactivity of c-Jun (1:500), phospho-histone H3 (1:100), phospho-histone H2A.x (1:200), p53 (1:400), alpha-tubulin (1:200) and Hoechst 33342 (2 ug/mL). Cells were labeled for multiplexed imaging on two separate plates: a) Hoechst 33342, MitoTracker Red, phospho-histone H3, and alpha-tubulin, and b) Hoechst 33342, phospho-histone H2A.x, and c-Jun. A final rinse with HBSS (50 uL) was performed before analysis. The primary and secondary antibodies for the proteins were phospho-histone H3 (rabbit anti-phospho-histone H3 and FITC-donkey anti-rabbit IgG), phospho-histone H2A.x (mouse anti-phospho-histone H2A.x and FITC-donkey anti-mouse IgG), c-Jun (rabbit anti-phospho-c-Jun and Cy3-donkey anti-rabbit IgG), p53 (sheep anti-p53 and Cy5-donkey anti-sheep IgG), alpha-tubulin (mouse anti-alpha-tubulin and Cy5-donkey anti-mouse IgG). These antibodies are available as the CellCiphr HepG2 assay kit (Millipore).Digital images of each well were captured using a Cellomics ArrayScan VTI (Thermo Scientific Cellomics) (0.8 NA objective, 0.63x optical coupler, and XF-93 filter set) at 20x magnification. The images were acquired using the autofocus feature of the ArrayScan instrument, which entails the following steps. First, the camera focuses on channel 1 (Hoechst 33342), where nuclei are identified. Second, a Z offset of 1 um is used for capturing mitochondria (MitoTracker Red). […]
Structure (SMILES),AC50,outcome
Cc1[nH]nc2c1N=C(c1ccccc1Cl)c1cc([N+](=O)[O-])ccc1N2,19.8 µM (active),–
CCCCC=O,–,inactive
CN(Cc1cnc2nc(N)nc(N)c2n1)c1ccc(C(=O)N[C@@H](CCC(=O)O)C(=O)O)cc1,0.0391 µM (active),–
CN(C)CCOC(c1ccccc1)c1ccccc1,114 µM (active),–
CCCCc1oc2ccccc2c1C(=O)c1cc(I)c(OCCN(CC)CC)c(I)c1,75.5 µM (active),–
O=C1NS(=O)(=O)c2ccccc21,–,inactive
O=C(c1ccccc1)c1ccccc1,–,inactive
CCCCC(CC)C(=O)O (stereo not given),–,inactive
OCC(CO)(CBr)CBr,–,inactive
O=C(CCCN1CCC(O)(c2ccc(Cl)cc2)CC1)c1ccc(F)cc1,33 µM (active),–
CCCCCCCCCCCCOS(=O)(=O)O,–,inactive
CCCCCCCCCCCCCCC,–,inactive
CS(=O)(=O)c1ccc([C@@H](CC2CCCC2)C(=O)Nc2cnccn2)cc1Cl,–,inactive
CC(=O)Nc1ccc(O)cc1,–,inactive
N=C(N)c1ccc(OCCCCCOc2ccc(C(=N)N)cc2)cc1,25.1 µM (active),–
